From PubChem
Sampled rows, rich in hits. Any-hit rate of the full collection: about 21%.
Cycloheximide cs = counter-screen for Shiga toxin inhibitors: cycloheximide protein synthesis inhibition | cell reporter, cycloheximide protein synthesis inhibition counterscreen | max response, % | actives 12% (n = 300,000) | AID 2314; in the data active means max response mostly above about 13%, no sharp cut-off; inactive means mostly below about 14%; further: read at 38.3 µM for the half of the compounds with a filed dose; 0% is about no effect
Pf growth 48h = inhibits P. falciparum growth in the first generation, 48 h; AID 504832; Potency, µM (series often up to 28.7 µM), for inactives: at the highest dose activity change, negative = inhibition, most hits filed as inhibitors; actives 5.9% (n = 310,000); P. falciparum luciferase growth in erythrocytes, 48 h; further: potency means the concentration at half of the fitted maximal effect; on the % scale 0 is the no-effect control and ±100 the full control effect
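Here the parasites carry a stable luciferase gene and grow inside erythrocytes in Albumax-based RPMI medium with compound for one erythrocytic cycle. Activity is scored as loss of luminescent signal.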
Pf growth 96h = P. falciparum growth inhibition at 96 hour, primary screen for plastid delayed-death inhibitors. P. falciparum luciferase reporter growth, 96 h. Potency, µM (series often up to 28.7 µM), for the others: top-dose activity change, negative = inhibition, most hits filed as inhibitors. AID 504834. actives 6.9% (n = 320,000); further: potency means the concentration at half of the fitted maximal effect; on the % scale 0 is the no-effect control and ±100 the full control effect
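Two-generation exposure (96 h) targets delayed-death phenotype. Reporter parasites carrying integrated firefly luciferase, in red cells at 2% hematocrit and 0.05% parasitemia final, kept at 37 C, 5% CO2; luminescence loss indicates inhibition.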
Shiga inhibitor = Shiga toxin inhibition; Vero cells, Shiga toxin protein synthesis inhibition reporter; inhibition, % at 38.7 µM; actives 9.2% (n = 290,000); in the data active means inhibition mostly above about 28%, no sharp cut-off; inactive means mostly below about 43%; further: 0% is about no effect
NS1 function inh = blocks influenza NS1 protein function; Potency, µM (series often up to 46.1 µM), without a hit: at the highest dose activity, positive = more growth; actives 0.4% (n = 270,000); AID 2326; calls by dose curve; further: potency means the concentration at half of the fitted maximal effect; actives are rising curves; nearly all actives have a fitted effect of over 50% in size
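Compounds were scored for reversing the slow growth caused by influenza A NS1 in S. cerevisiae, measured by optical density at 600 nm. Assay medium contained 2% galactose at pH 6.0; NS1-free yeast of the same strain were the positive control.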
FBPA Giardia inh = inhibitors of Giardia lamblia fructose-1,6-bisphosphate aldolase | actives 0.71% (n = 290,000) | A8B2U2 | purified Giardia FBPA | Potency, µM (highest dose often 59.6 µM), for inactives: top-dose activity, negative = inhibition, most hits filed as inhibitors | AID 2451; further: potency means the concentration at half of the fitted maximal effect; on the % scale 0 is the no-effect control and ±100 the full control effect; nearly all actives have a fitted effect of over 55% in size
Target sequence (A8B2U2 whole entry, looked up): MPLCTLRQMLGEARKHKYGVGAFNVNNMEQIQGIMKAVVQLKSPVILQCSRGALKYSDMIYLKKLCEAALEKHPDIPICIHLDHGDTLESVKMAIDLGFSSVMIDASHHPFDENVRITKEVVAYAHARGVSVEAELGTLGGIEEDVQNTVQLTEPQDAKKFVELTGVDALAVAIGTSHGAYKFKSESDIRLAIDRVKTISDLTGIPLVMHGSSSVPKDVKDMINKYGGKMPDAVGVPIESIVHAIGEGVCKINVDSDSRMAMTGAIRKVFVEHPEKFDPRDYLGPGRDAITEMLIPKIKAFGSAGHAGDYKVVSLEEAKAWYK
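40 nM FBPA preincubated 10 min at RT with compound (up to 57.5 uM final), then substrate plus GAPDH/TPI/NAD/arsenate coupling and diaphorase/resazurin added. Fluorescence read after 20 min at RT, 525/598 nm.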
Starred values were filed as active, the others as inactive; u = inconclusive; x = no result shown; + = active, no number; [ ] = another dose, or the depositor's remark. Unless noted, the call rests on the fitted dose curve; in most records, active means well fitted curve in the direction sought with a large enough effect; inconclusive means small, poorly fitted or top-dose-only effect, or another doubt; inactive means no such curve, though single readings can be large; an effect the other way counts as inactive or inconclusive.

SMILES | Cycloheximide cs | Pf growth 48h | Pf growth 96h | Shiga inhibitor | NS1 function inh | FBPA Giardia inh
CC(=O)Nc1ccc(N(C(=O)c2ccccn2)C(C(=O)NC2CCCCC2)c2ccc(F)cc2)cc1 (centres undefined) | -5.0 | -11.5% | -5.4% | -3.6 | -9.5% | 13.5%
COc1ccccc1N1N=C(c2ccc([N+](=O)[O-])cc2)CC1c1ccccc1 (centres undefined) | 0.8 | u | -8.4% | x | 21.2% | 23.4%
CCCCc1ncc(CN2CCN(Cc3ccc(C)cc3)C(CCO)C2)[nH]1 (centres undefined) | -1.3 | u | 14.8% | 9.9 | 2.7% | 0.1%
Fc1ccc(/C=N/Nc2nccnc2Cl)cc1 | 39.9* | 140.7% | u | 95.6* | -16.8% | u
O=C1C(C=NCCCN2CCCC2=O)=C(O)c2ccccc21 | 40.4* | 143.4% | 13.1µM* | 102.2* | -1.9% | -1.9%
CCCN1Cc2cccc(C(=O)Nc3ccc4c(c3)OCCO4)c2C1=O | 18.7* | x | -2.8% | 59.5 | -94.3% | -2.0%
Cc1ccc(C2CC(c3cccs3)=NN2C(=O)CSc2nc(=O)n3cc(C)ccc3n2)cc1 (centres undefined) | x | u | 5.22µM* | x | x | x
COc1ccc(C(CC(=O)Nc2cc(C)ccn2)N2Cc3ccccc3C2=O)cc1 (centres undefined) | -2.8 | -22.5% | 4.0% | -1.1 | -9.4% | 10.5%
Cc1ccc2nc(-c3ccc(NC(=O)CSc4ccccc4)cc3)[nH]c2c1 | 33.4* | u | u | + | 21.6% | 3.5%
O=C(Nc1ccccc1)N1CC[C@@]2(CCCN(C(=O)c3ccncc3)C2)C1 | x | x | x | x | x | 1.1%
COc1ccc(S(=O)(=O)N2CCN(Cc3cccc(Cl)c3)CC2)cc1 | -4.3 | 0.1% | 6.2% | 2.5 | -11.3% | -3.3%
O=C(Nc1cccnc1Cl)c1ccc(Cl)cc1 | 36.2* | 55.8% | -6.3% | 70.4* | -3.5% | -1.4%
CC1CN(C(=O)c2cc(-c3ccc(Cl)s3)nc3ccccc23)CC(C)O1 (centres undefined) | x | u | -25.9% | x | x | x
Cc1cccc(Cn2cc(C=O)c3ccccc32)c1 | -1.2 | -5.8% | u | -3.5 | u | -6.4%
CC(C)c1ccc(/C=C(\c2nc3ccccc3[nH]2)S(=O)(=O)c2ccccc2)cc1 | 17.5* | 5.86µM* | 2.33µM* | 23.4 | -4.6% | 5.9%
C/C(=C\CO)CCC(C)CCCC(C)CCCC(C)C (centres undefined) | x | x | x | x | x | -21.1%
CC/C(=N\NC(=O)c1ccc(N2CCCC2=O)cc1)c1ccccc1 | -2.8 | 6.9% | u | 4.1 | 12.4% | -5.7%
O=C(NC1=NCCS1)Nc1ccccc1 | 35.9* | 337.0% | 88.1% | 65.0* | -2.4% | 9.2%
O=C(/C=C/c1c(F)cccc1Cl)NCc1ccco1 | 39.1* | 13.2% | 113.3% | 182.0* | -2.5% | 1.0%
CC(=O)N1c2ccc(F)c(F)c2C[C@H]1C | x | 8.5% | 49.3% | x | x | x
CN(C(=O)c1ccc(NC(=O)Cc2cccc(NC(=O)C3CCCN(C(=O)C4CC4)C3)c2)cc1)C1CCCC1 (centres undefined) | x | 14.7µM* | u | x | x | x
COc1c(C)cc(S(=O)(=O)NCc2ccccn2)c(C)c1C | -3.2 | -2.8% | -14.3% | x | -3.5% | -5.9%
CCCn1c(-c2ccc(F)cc2)nc2c(NCCCN(C)C)nc(C)nc21 | x | x | x | x | x | -0.4%
Cc1cc(C)c(C#N)c(SCC(O)COc2ccc(Br)cc2)n1 (centres undefined) | -4.6 | 5.2% | u | 8.1 | -27.8% | -2.5%
COc1cccc(C2=NOC(C(=O)NCc3cccs3)C2)c1 (centres undefined) | 25.6* | 1.1% | 18.2% | 53.7* | -16.6% | 8.1%
SMILES | Cycloheximide cs | Pf growth 48h | Pf growth 96h | Shiga inhibitor | NS1 function inh | FBPA Giardia inh
c1ccc(-n2cnc3cc(NCc4ccccn4)ccc32)cc1 | 59.0* | 57.6% | u | 81.8* | -0.5% | -25.5%
CCOC(=O)c1c(C)c(C(=O)Nc2ccccc2)c(C)n1CC | 24.3* | u | 4.65µM* | 31.5* | -0.1% | -4.1%
O=C(Nc1ccc2oc(-c3ccccc3F)nc2c1)c1ccccc1F | 30.1* | 73.2% | -15.8% | 48.0* | -22.2% | -3.4%
COc1ccc(C(=O)c2c(N)sc3c2CCN(C(=O)OC(C)(C)C)C3)cc1 | -6.2 | 13.1µM* | u | -4.2 | 4.3% | -18.3%
CCOc1ccc(/C(O)=C2/C(=O)C(=O)N(CCCn3ccnc3)C2c2cccs2)cc1Cl (centres undefined) | 46.7* | -10.7% | u | 63.1* | -4.4% | 9.6%
CCCn1c(N)c(N(CCOC)C(=O)c2c(CC)noc2C)c(=O)[nH]c1=O | x | -23.5% | 13.5% | x | x | x
CCCCNC(=O)C1CC(c2cccc([N+](=O)[O-])c2)=NO1 (centres undefined) | 25.3* | 53.7% | 18.8% | 83.1* | 4.6% | 1.6%
O=C(Cc1cccs1)NCCS(=O)(=O)N1CCN(c2cccc(Cl)c2)CC1 | x | u | -1.6% | x | x | x
Cc1ccc(C(=O)NCC(=O)NC2CCCCCC2)cc1 | + | 16.6% | u | 25.5* | 1.4% | 1.8%
Cc1ccc(C(=O)Cn2nc(C)c([N+](=O)[O-])c2C)c(C)c1 | 19.6* | 43.7% | 45.0% | 56.7* | x | -3.3%
CCOc1ccc(/C=N/Nc2cc(C)nc(N3CCOCC3)n2)cc1 | -1.5 | 32.9% | -20.4% | 35.2 | 3.8% | -1.5%
CCOC(=O)c1cccc(NC(=O)Nc2ccc(OCC)cc2)c1 | 39.0* | 240.8% | u | 108.2* | x | -0.2%
O=C(NC(=S)Nc1ccc(CN2CCOCC2)cc1)c1ccc([N+](=O)[O-])cc1Cl | 25.7* | 10.5%[5.75 µM] | u | 32.7 | x | -12.6%
Cc1ccc(C(=O)N2N=C3c4ccccc4S(=O)(=O)N3[C@H]2N(C)C)cc1 | -2.4 | 0.1% | u | 19.1 | -1.7% | 5.2%
Cc1ccc(C(=O)NCCSc2snnc2C)cc1 | 54.3* | 27.5% | 39.5% | 70.7* | 2.1% | -0.4%
COc1ccc(N(CC(=O)NCCSCc2ccccc2Cl)S(C)(=O)=O)cc1Cl | -1.9 | -17.2% | u | -6.6 | -4.5% | -1.0%
COc1ccc(CCNC(=O)c2cccc(NS(=O)(=O)c3ccccc3F)c2)cc1OC | -4.0 | u | u | -4.7 | -5.4% | -12.8%
CC(=O)c1ccc(N2C(=O)C3C(C2=O)C(C(=O)c2ccc(Cl)cc2)N2CCCC32)cc1 (centres undefined) | 10.0 | u | -8.4% | 61.1 | -8.1% | -9.1%
CCOc1ccc(CCNC(=O)C2CCCN(c3ncnc4c3nc3n4CCCCC3)C2)cc1 (centres undefined) | -3.3 | u | 44.9% | -6.6 | -10.1% | -1.4%
Cc1ccc(O)c(-c2cc(C(=O)Nc3ccc(S(=O)(=O)N4CC(C)OC(C)C4)cc3)[nH]n2)c1 (centres undefined) | 5.0 | 0.522µM* | 291.5% | -9.4 | -32.8% | 2.3%
Fc1ccc(NC(=S)Nc2ccc(F)c(Cl)c2)cc1Cl | 2.8 | x | u | 9.7 | -189.8% | -10.3%
COc1ccccc1CC(=O)Nc1cc2oc3ccccc3c2cc1OC | 24.9* | u | u | 20.5 | -0.1% | -1.7%
CC(C)n1ncc2c(C(=O)N3CCN(Cc4ccc(Cl)s4)CC3)cc(C3CC3)nc21 | x | 13.1µM* | u | x | x | x
O=S(=O)(c1ccccc1Cl)N1CCC(Cc2ccccc2)CC1 | 7.1 | -12.5% | u | 5.1 | 3.4% | 6.1%
